Test results published in PubChem BioAssay.
Activity calls are given as the source filed them.

Tests used:
[1] = anti-His antibody binders, primary screen, artefact control for SMM control protein annotation, biochemical, small-molecule microarray, 635 nm fluorescence (AID 1128); conditions: anti-His Alexa647 antibody binding, higher = more signal;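 note: score merges feature fluorescence with signal-to-noise for each printed compound spot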
[2] = system: Human papillomavirus type 1a E7 protein (residues 1-88); experiment: HPV1a E7 small-molecule binders, primary screen, biochemical, small-molecule microarray, residues 1-88, 635 nm (AID 1129); conditions: small-molecule microarray binding, fluorescence 635 nm; higher = more signal
[3] = target: Focal adhesion kinase 1 (Homo sapiens) (UniProt Q05397); experiment: small-molecule microarray binders of FAK, primary screen, biochemical, 635/667 nm fluorescence, BSA, DTT (AID 1130); conditions: PTK2 binding, 635 nm fluorescence, higher = more signal;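 note: composite of spot emission at 667 nm and signal to noise over triplicate slides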
Chain of Focal adhesion kinase 1 (Homo sapiens) (Q05397 whole entry, looked up): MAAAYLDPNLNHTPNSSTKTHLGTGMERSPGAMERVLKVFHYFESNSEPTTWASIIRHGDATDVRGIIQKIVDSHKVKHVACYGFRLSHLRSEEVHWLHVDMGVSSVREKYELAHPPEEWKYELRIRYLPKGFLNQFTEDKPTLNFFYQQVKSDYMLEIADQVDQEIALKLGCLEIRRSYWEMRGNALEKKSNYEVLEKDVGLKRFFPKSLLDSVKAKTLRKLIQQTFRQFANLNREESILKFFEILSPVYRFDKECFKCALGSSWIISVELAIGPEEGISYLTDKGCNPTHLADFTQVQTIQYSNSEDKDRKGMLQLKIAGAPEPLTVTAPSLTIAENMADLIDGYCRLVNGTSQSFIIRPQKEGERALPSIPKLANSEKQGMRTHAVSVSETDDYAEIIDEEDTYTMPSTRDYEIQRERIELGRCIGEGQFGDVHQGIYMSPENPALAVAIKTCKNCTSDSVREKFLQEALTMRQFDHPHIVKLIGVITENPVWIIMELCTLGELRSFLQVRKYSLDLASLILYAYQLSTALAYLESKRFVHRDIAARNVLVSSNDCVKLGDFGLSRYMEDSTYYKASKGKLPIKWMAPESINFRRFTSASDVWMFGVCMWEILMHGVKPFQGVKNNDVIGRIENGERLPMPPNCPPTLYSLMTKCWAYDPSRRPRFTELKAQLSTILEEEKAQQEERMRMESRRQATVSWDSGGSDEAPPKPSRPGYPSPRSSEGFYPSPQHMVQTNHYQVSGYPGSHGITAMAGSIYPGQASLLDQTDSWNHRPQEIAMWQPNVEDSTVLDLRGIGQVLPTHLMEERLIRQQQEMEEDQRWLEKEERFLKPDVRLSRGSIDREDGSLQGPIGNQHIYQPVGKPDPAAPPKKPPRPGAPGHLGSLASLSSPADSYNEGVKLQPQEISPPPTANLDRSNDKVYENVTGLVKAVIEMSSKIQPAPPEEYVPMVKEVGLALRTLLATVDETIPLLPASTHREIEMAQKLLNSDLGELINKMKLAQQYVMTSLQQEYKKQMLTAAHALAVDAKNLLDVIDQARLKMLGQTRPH

[4] = system: Fibrinogen (Alexa647-labelled); experiment: fibrinogen binders on compound microarrays, profiling panel, artefact control for SMM control-protein annotation, biochemical, small-molecule microarray, 635/667 nm fluorescence (AID 1131); conditions: fibrinogen-A647 binding fluorescence, higher = more signal;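 note: z-score merges 667 nm fluorescence with per-spot signal-to-noise over triplicate slides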
[5] = target: Follistatin (Homo sapiens) (UniProt P19883); experiment: follistatin binders on small-molecule microarrays, primary screen, biochemical, small-molecule microarray, 635/667 nm fluorescence (AID 1132); conditions: FST binding, 635 nm fluorescence, higher = more signal
Chain of Follistatin (Homo sapiens) (P19883 whole entry, looked up): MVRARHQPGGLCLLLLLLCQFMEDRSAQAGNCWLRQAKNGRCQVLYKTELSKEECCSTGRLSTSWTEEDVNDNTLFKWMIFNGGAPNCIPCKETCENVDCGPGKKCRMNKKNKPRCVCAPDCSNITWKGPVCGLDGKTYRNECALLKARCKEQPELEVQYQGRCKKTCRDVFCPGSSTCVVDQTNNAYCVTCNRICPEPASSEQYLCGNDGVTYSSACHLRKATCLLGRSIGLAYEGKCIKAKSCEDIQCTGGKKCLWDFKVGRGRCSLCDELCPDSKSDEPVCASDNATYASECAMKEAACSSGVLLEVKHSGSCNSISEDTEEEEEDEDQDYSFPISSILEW

[6] = target: Fibroblast growth factor 2 (Homo sapiens) (UniProt P09038); experiment: FGF2 binders on small-molecule microarrays, primary screen, biochemical, small-molecule microarray, 635/667 nm fluorescence (AID 1133); conditions: small-molecule microarray binding, FGF2, fluorescence 635/667; higher = more signal
Chain of Fibroblast growth factor 2 (Homo sapiens) (P09038 whole entry, looked up): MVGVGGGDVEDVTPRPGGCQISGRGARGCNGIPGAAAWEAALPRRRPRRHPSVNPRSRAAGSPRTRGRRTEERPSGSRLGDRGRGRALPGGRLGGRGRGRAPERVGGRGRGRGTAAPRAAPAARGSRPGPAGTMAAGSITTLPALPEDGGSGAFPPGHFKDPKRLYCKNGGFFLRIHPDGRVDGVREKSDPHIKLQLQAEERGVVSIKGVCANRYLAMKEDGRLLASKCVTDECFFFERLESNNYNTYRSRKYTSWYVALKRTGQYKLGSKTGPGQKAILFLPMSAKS

[7] = mitochondrial membrane potential change in A549 cells, profiling panel, cell-based, JC-1 fluorescence, basal, 24 h, 100 nL (AID 1138); conditions: higher = more signal;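 note: A549 lung adenocarcinoma cells under basal conditions with no added stimulus; test concentration not given here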
Lefty1 = Lefty1 binders on small-molecule microarrays, primary screen, biochemical, small-molecule microarray, 635/667 nm fluorescence (AID 1139); conditions: small-molecule microarray binding, fluorescence 635/667; higher = more signal
[8] = system: wheat germ agglutinin (Triticum aestivum), Alexa647-labelled; experiment: wheat germ agglutinin binders on compound microarrays, profiling panel, artefact control for SMM control-protein annotation, biochemical, small-molecule microarray, 635/667 nm fluorescence (AID 1140); conditions: WGA-A647 binding, 635 nm fluorescence, higher = more signal;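 note: score merges 667 nm feature emission with signal to noise over triplicate slides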
[9] = target: Luciferin 4-monooxygenase (Photinus pyralis) (UniProt P08659); experiment: firefly luciferase enzyme inhibitors, primary screen, biochemical, luminescence, purified enzyme, 2006 set (AID 1141); conditions: SteadyGlo luminescence, 30 min, higher = more signal, called active from +8 up or from −8 down;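 note: cell-free assay with purified firefly luciferase at 100 ng per well in PBS; test concentration not given here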
Chain of Luciferin 4-monooxygenase (Photinus pyralis) (P08659 whole entry, looked up): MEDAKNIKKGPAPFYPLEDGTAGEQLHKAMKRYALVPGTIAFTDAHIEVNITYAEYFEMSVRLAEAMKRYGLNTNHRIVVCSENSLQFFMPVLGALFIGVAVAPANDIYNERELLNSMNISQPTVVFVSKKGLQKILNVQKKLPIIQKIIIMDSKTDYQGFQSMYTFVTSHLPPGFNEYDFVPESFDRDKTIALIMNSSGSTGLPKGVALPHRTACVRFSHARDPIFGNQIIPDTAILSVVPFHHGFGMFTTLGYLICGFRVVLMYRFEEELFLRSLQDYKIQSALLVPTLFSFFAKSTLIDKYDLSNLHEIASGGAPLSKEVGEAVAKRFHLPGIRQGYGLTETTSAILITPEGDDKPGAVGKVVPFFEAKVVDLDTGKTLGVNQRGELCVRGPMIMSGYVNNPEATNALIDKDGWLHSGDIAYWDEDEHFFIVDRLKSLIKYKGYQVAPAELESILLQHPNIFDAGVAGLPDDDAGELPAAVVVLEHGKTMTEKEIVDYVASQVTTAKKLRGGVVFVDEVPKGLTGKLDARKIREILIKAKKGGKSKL

Structure (SMILES)	composite z-score [1]	composite z-score [2]	composite z-score [3]	composite z-score [4]	composite z-score [5]	composite z-score [6]	z-score [7]	composite z-score (Lefty1)	composite z-score [8]	z-score [9]
COCCOC(=O)N1C(=O)[C@@]2(c3cc(C#CCC(C(=O)OC)C(=O)OC)ccc31)[C@H](c1ccc(O)cc1)N1[C@H](c3ccccc3)[C@H](c3ccccc3)OC(=O)[C@H]1[C@@H]2C(N)=O	1.54	1.23	0.242	0.75	0.857	1.33	-0.82	0.366	0.252	-0.78 (inactive)
C=CCOC(=O)[C@@H]1[C@H]2C(=O)O[C@H](c3ccccc3)[C@H](c3ccccc3)N2[C@H](c2ccc(OCCOC(=O)[C@@H]3C[C@@H]4C(=O)N[C@@H](Cc5ccccc5)C(=O)N4[C@@H]3c3cccc(OCCO)c3)cc2)[C@@]12C(=O)Nc1ccc(I)cc12	0.351	0.675	0.184	0.199	1.33	1.55	-0.917	0.951	0.181	0.152 (inactive)
CC(C)OC(=O)CC(=O)CC(O)c1ccc(C#N)cc1 (stereo not given)	0.548	1.14	0.762	1.04	-0.337	-0.581	0.409	-0.783	0.731	0.902 (inactive)
COc1ccc(C(O)C2C=CC3C(=O)N(c4ccccc4)C(=O)C3N2Nc2ccc([N+](=O)[O-])cc2)cc1OCc1ccccc1 (stereo not given)	1.71	1.2	0.315	0.995	0.508	0.156	0.41	-0.29	1.45	1.42 (inactive)
O=C1OCCC=C[C@H]2OC34C=CCN(c5ccc6ccccc6c5)C(=O)[C@H]3N(CCCCCO)C(=O)[C@@H]4C12 (stereo not given in full)	0.565	0.312	0.602	0.737	-0.626	-0.329	2.3	-0.332	1.28	-1.1 (inactive)
CCOC(=O)C1=CCC(c2ccc([N+](=O)[O-])cc2)N(S(=O)(=O)c2ccc(C)cc2)C1 (stereo not given)	0.711	0.915	0.801	-0.0411	0.261	-0.277	1.15	-0.023	0.44	1.95 (inactive)
Cc1c(NC(=O)CC#N)c(=O)n(-c2ccccc2)n1C	0.514	0.469	0.616	0.134	0.116	0.291	0.385	0.645	0.114	0.551 (inactive)
[N-]=[N+]=NCc1ccccc1C[C@@]1(C(=O)NCC(O)CO)N=C(c2ccc(OCCCO)cc2)O[C@@H]1c1ccccc1CN=[N+]=[N-] (stereo not given in full)	-0.0645	1.23	0.919	0.971	1.28	1.6	0.16	-0.83	0.91	0.782 (inactive)
COc1ccc([Si](C)(C)[C@@H]2[C@@H](CCn3cc([C@H](O)c4ccccc4)nn3)O[C@]3(C(=O)N(Cc4ccc(N5C(=O)c6cccc7cccc5c67)cc4)c4ccccc43)[C@H]2C)cc1	0.448	-0.412	-0.465	-0.151	-0.7	-0.513	1.57	-0.236	-0.101	-0.303 (inactive)
Cc1ccccc1C(O)C1C=CC2C(=O)N(C)C(=O)C2N1N1CCCCC1 (stereo not given)	1.87	1.18	0.665	0.908	0.767	0.0201	0.0822	0.0198	0.596	0.497 (inactive)
Cc1cc(C)cc(N2C(=O)CS(=O)(=O)C2c2cccc([N+](=O)[O-])c2)c1 (stereo not given)	1.11	0.632	0.894	0.829	0.508	0.126	0.382	0.874	0.841	-0.273 (inactive)
